# High-throughput results as filed in PubChem.
# Sm TGR inh – inhibitors of Schistosoma mansoni thioredoxin glutathione reductase. Q962Y6. purified TGR, DTNB reduction, TNB absorbance 405 nm. Potency, µM (series often up to 114 µM), without a hit: at the highest dose activity change, negative = inhibition, usual class: inhibitors. 3% of 360,000 active; also: % is scaled to controls: 0 for no effect and ±100 for the full control effect; nearly all actives have a fitted effect of over 60% in size
#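 First, TGR (20 nM dispensed) and NADPH were mixed with compound. Second, a 15 min room-temperature incubation followed. Third, further NADPH and then DTNB were added to start the reaction. Finally, TNB absorbance was monitored kinetically.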
# Pf growth 48h – inhibits P. falciparum growth in the first generation, 48 h; P. falciparum luciferase growth in erythrocytes, 48 h; Potency, µM (highest dose often 28.7 µM), for inactives: top-dose activity change, negative = inhibition, hits mostly inhibitors; 5.9% of 310,000 active; also: % is scaled to controls: 0 for no effect and ±100 for the full control effect
#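 Compounds are pin-transferred into medium, infected erythrocytes (2% hematocrit, 0.1% parasitemia final) are added, and plates sit one parasite generation at 37 C in 5% CO2. Detection reagent is then added and luminescence measured.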
# Pf growth 96h – P. falciparum growth inhibition at 96 hours; P. falciparum luciferase reporter growth, 96 h; 6.9% of 320,000 active; Potency, µM (series often up to 28.7 µM), inactives show top-dose activity change, negative = inhibition, actives largely listed as inhibitors; AID 504834; also: % is scaled to controls: 0 for no effect and ±100 for the full control effect
#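 Delayed-death screen, second-generation endpoint: infected erythrocytes, 2% hematocrit, 0.05% parasitemia final; 96 hours at 37 C, 5% CO2; luciferase detection reagent; luminescence decrease equals reduced growth.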
# SARS PLpro yeast – inhibitors of SARS-CoV papain-like protease in yeast. S. cerevisiae expressing SARS-CoV PLpro, growth rescue. Potency, µM (series often up to 32.9 µM), for the others: at the top dose activity, positive = growth rescue, usual class: activators. 0.19% of 330,000 active. AID 485353; calls by dose curve; also: 0% is about no effect; nearly all actives have a fitted effect of over 55% in size
# The depositor's hits bear a star; ? = inconclusive; nt = not tested or not shown; [ ] = dose if it differs, or a comment. Sampled rows, rich in hits. Any-hit rate of the full collection: about 12%. Unless noted, calls follow the shape of the dose curve; as a rule, active = well fitted curve in the direction sought with a large enough effect; inconclusive = small, poorly fitted or top-dose-only effect, or another doubt; inactive = no such curve, though single readings can be large; an effect the other way counts as inactive or inconclusive. Potency is read from the fitted curve at half-maximal effect.
SMILES,Sm TGR inh,Pf growth 48h,Pf growth 96h,SARS PLpro yeast
CCOC(=O)c1c(CN2CCOCC2)n(C)c2cc(Br)c(O)c(CN(C)C)c12,?,10µM*,?,0%
O=C(COc1ccc([N+](=O)[O-])cc1)Nc1ccc(N2CCN(C(=O)c3ccco3)CC2)cc1,35µM*,14%,5.2µM*,3%
CCn1cnc2sc(C(=O)Oc3ccc(Br)cc3)c(C)c2c1=O,-7%,54%,2.9µM*,-3%
CCCCc1c(O)nc(SCC(=O)NCCc2ccc(OC)c(OC)c2)[nH]c1=O,0%,27%,5.9µM*,4%
CC1=C(C(=O)Nc2cccc(C(F)(F)F)c2)C(c2ccccn2)n2ncnc2N1 (centres undefined),3%,nt,nt,nt
Cc1cccc2sc(N(Cc3cccnc3)C(=O)CCS(=O)(=O)c3ccccc3)nc12,4.5µM*,nt,nt,nt
COc1ccc(CCNC(=O)c2nc(SCc3ccc(C)cc3)ncc2Cl)cc1OC,2%,nt,nt,nt
CSc1nc2c(c(=O)n1-c1ccc(C)cc1)SCC2,3%,9.3µM*,-4%,0%
c1ccc(Cc2cc[n+](Cc3ccccn3)cc2)cc1,2%,4.1µM*,1µM*,1%
CCOc1cc(C(=O)Nc2ccc3c(c2)OCO3)ccc1OC(F)F,5%,46%,9.3µM*,-15%
Cc1ccc(/C=N/Nc2ncnc3nc[nH]c23)cc1,5%,-4%,11%,3%
CCc1ccc(NC(=O)C[n+]2cc(-c3ccc(C)cc3)n3c2CCC3)cc1,15%,2.9µM*,1.5µM*,-1%
Cc1sc2nc(CSC(C)C(=O)NC3(C#N)CCCCC3)[nH]c(=O)c2c1C (centres undefined),0%,0%,0%,-4%
CC(=O)NNc1nc(-c2ccc(C)cc2)cs1,?,0%,-3%,4%
COc1ccc(CC(=O)NCC2CCCN(Cc3ccc(OC(F)(F)F)cc3)C2)cc1 (centres undefined),-8%,9.3µM*,?,-3%
NCCCC[C@H]1CNC(=O)C(=O)N1CCCCC1CCCCC1,-7%,31%,52%,3%
CCn1c(=N)n(CCOc2ccc(Br)cc2)c2ccccc21,15%,nt,nt,nt
COc1ccc(C(=O)NC(=S)Nc2cccc3cc(O)ccc23)cc1OC,?,-13%,11%,-4%
O=C(CCCN1C(=O)/C(=C\c2cccs2)SC1=S)NNC(=O)c1ccncc1,9%,0%,8%,3%
Cc1cc(C)n(/N=C/c2ccc(C(C)C)cc2)c(=O)c1C#N,1%,1.9µM*,?,-7%
O=C(COc1ccccc1)NC1C(=O)N2C(C(=O)O)=C(Cl)CSC12 (centres undefined),?,0%,?,0%
CC1CN(C(=O)c2cccc(S(=O)(=O)N3CCN(c4ccccc4)CC3)c2)CC(C)O1 (centres undefined),1%,14%,13%,-8%
O=C(c1ccc2c(=O)n(Cc3ccc4c(c3)OCO4)c(=O)[nH]c2c1)N1CCN(c2ccccc2)CC1,2%,-9%,12µM*,-5%
CCOc1c(Cl)cc(CNC(C)C(O)c2ccccc2)cc1OC (centres undefined),-12%,1.5µM*,22%,2%
CCOC(=O)c1ccc(/C=C2/C=C(c3ccccc3)N(c3ccc(Cl)c(C(=O)O)c3)C2=O)cc1,-4%,?,13µM*,8%
SMILES,Sm TGR inh,Pf growth 48h,Pf growth 96h,SARS PLpro yeast
C=CCCC(=O)N1CCC(n2nccc2NC(=O)c2ccc(OC)cc2)CC1,3%,-7%,12µM*,22%
Cc1cc(SCc2cc(=O)[nH]c3ccccc23)nc2ccccc12,10%,1.5µM*,?,3%
COC(=O)C1=C(c2ccc(F)cc2OCc2ccccc2)C[C@@H]2CC[C@H]1N2C(=O)NCc1ccccc1,-1%,9.3µM*,4.1µM*,-1%
Cc1nnc(SCC(=O)N2c3ccccc3C(C)(c3ccccc3)CC2(C)C)s1 (centres undefined),-7%,10µM*,12µM*,-48%
O=C(C(Cc1ccccc1)N1C(=O)C2C3C=CC(C3)C2C1=O)N1CCCCC1 (centres undefined),0%,nt,44%,?
O=c1[nH]c2ccccc2nc1NCc1ccccc1,1%,23%,4.7µM*,-1%
COc1ccc(C2CC(c3cccs3)=NN2C(=O)CSc2nncn2C)cc1OC (centres undefined),1%,1%,8%,-1%
COc1ccc(S(=O)(=O)Cc2ccc(C(=O)NCc3cccnc3)o2)cc1,35µM*,nt,?,9%
COC(=O)c1cc(Nc2cc(C)c3c(O)cccc3n2)cc(C(=O)OC)c1,1%,9.3µM*,?,3%
Cc1cc(Cl)ccc1NC(=O)CN(C)C1=NS(=O)(=O)c2ccccc21,-11%,-24%,-15%,-3%
O=[N+]([O-])c1ccc(N2CCCNCC2)c2ncccc12,-23%,?,?,-1%
COCCn1c(SCC(=O)Nc2cc(C)on2)nc2ccccc2c1=O,5%,?,?,1%
C/C=C/c1cc(CN2CCN(c3ccc(OC)cc3)CC2)c(O)c(OC)c1,?,1.5µM*,?,0%
O=C(NCc1nc2ccccc2[nH]1)C1=C[C@@H](c2csc3ccccc23)C[C@@H](OCc2ccc(CO)cc2)O1,-8%,?,3.3µM*,-1%
CCOc1ccc(N2C(=O)CS(=O)(=O)C23C(=O)N(Cc2cccc(Cl)c2)c2ccccc23)cc1 (centres undefined),13%,nt,nt,nt
CCn1ncc(CN2CCC(Oc3cc(C(=O)NC4CC4)ccc3OC)CC2)c1C,-17%,-3%,1µM*,-2%
CCOc1ccc(-c2nc(N)ncc2-c2ccc(Cl)cc2)c(O)c1,-4%,10µM*,?,-6%
COc1ccc(C(C[N+](=O)[O-])c2c(C)[nH]n(-c3ccccc3)c2=O)cc1 (centres undefined),18µM*,3%,1%,-10%
CCCC(=O)Nc1ccc(-c2csc(NNC(C)=O)n2)cc1,25µM*,28%,5%,2%
COc1ccc(-c2nc(CSCC(=O)NC3CCCC3)c(C)o2)cc1OC,?,-17%,0%,-2%
CCOc1ccc(C(=O)OCc2cc(=O)n3nc(C4CC4)sc3n2)cc1,2%,nt,nt,nt
O=C(c1ccco1)N1CCc2ccccc21,2%,180%,0%,-2%
Cc1ccc(S(=O)(=O)Cn2nnnc2C(C(C)C)N2CCSCC2)cc1 (centres undefined),?,-10%,?,-8%
COCCCNC(=O)c1ccc(N2CCOCC2)c(NS(=O)(=O)c2ccc(OC)cc2)c1,-1%,-14%,nt,?
COc1cc(NC(=O)CC2C(=O)N(c3cccc(C)c3)C(=O)N2Cc2ccc(F)cc2)cc(OC)c1 (centres undefined),3%,nt,nt,nt
C#CCOCCOCCOCCNc1nc(N2CCN(C(=O)[C@H]([C@@H](C)CC)n3cc([C@@H](N)Cc4ccc(O)cc4)nn3)CC2)nc(N2CCN(C(=O)[C@H](Cc3ccc(O)cc3)n3cc([C@@H](N)CC(C)C)nn3)CC2)n1,-4%,4.7µM*,?,0%
Cc1onc(-c2c(Cl)cccc2Cl)c1CO/N=C(\C#N)c1c(Cl)cccc1Cl,10%,15µM*,?,-2%
O=C(Cn1c(=O)oc2cc(S(=O)(=O)NCc3ccccc3)ccc21)NCc1ccccc1Cl,-3%,nt,nt,nt
Cc1ccc(-c2noc(-c3ccno3)n2)cc1,10%,41%,31%,0%
